# Screening data deposited in PubChem by National Center for Advancing Translational Sciences (NCATS).
# Pf growth 96h = P. falciparum growth inhibition at 96 hours; P. falciparum luciferase reporter growth, 96 h; Potency, µM (titrated, usually from 28.7 µM), usual class: inhibitors; actives 6.9% (n = 320,000)
#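 Two parasite generations (96 h, 37 C, 5% CO2) of compound exposure in infected erythrocytes (0.05% parasitemia, 2% hematocrit). Luciferase-reporter P. falciparum; decreased luminescence indicates inhibited growth, aimed at apicoplast-acting delayed death.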
# CHX counter = affects cycloheximide protein synthesis inhibition readout, counter-screen; max response, %; actives 12% (n = 300,000); cell reporter, cycloheximide protein synthesis inhibition counterscreen; AID 2314; in the data active means max response mostly above about 13%, no sharp cut-off; inactive means mostly below about 14%; further: read at 38.3 µM for the half of the compounds with a filed dose
# Pf growth 48h = inhibits P. falciparum growth in the first generation, 48 h | P. falciparum luciferase growth in erythrocytes, 48 h | Potency, µM (top dose mostly 28.7 µM), actives largely listed as inhibitors | actives 5.9% (n = 310,000)
#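 Firefly luciferase activity from engineered P. falciparum reports growth; inhibitors lower the luminescent signal. Cultures contained 2% hematocrit erythrocytes at 0.1% final parasitemia.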
# SARS PLP yeast = SARS-CoV PLP inhibition in yeast; S. cerevisiae expressing SARS-CoV PLpro, growth rescue; actives 0.19% (n = 330,000); Potency, µM (series often up to 32.9 µM), usual class: activators; AID 485353; calls by dose curve; further: nearly all actives have a fitted effect of over 55% in size
# AMA1-RON2 inh = inhibitors of Plasmodium falciparum AMA1-RON2 interaction; AlphaScreen AMA1-biotinylated RON2 peptide binding; Potency, µM (top dose mostly 58.2 µM), most hits filed as inhibitors; actives 0.2% (n = 360,000); AID 720542; further: nearly all actives have a fitted effect of over 45% in size
#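 AMA1 (3D7) with his tag at 25 nM final met compounds first, then biotinylated RON2 peptide at 25 nM; detection used donor plus acceptor beads, 10 µg/mL apiece, read by AlphaScreen after 30 min at room temperature.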
# Shiga inhibitor = blocks Shiga toxin action in Vero cells | AID 2315 | actives 9.2% (n = 290,000) | Vero cells, Shiga toxin protein synthesis inhibition reporter | inhibition, % at 38.7 µM; in the data active means inhibition mostly above about 28%, no sharp cut-off; inactive means mostly below about 43%
# Numbers stand for hits; 0 = inactive; ? = inconclusive; - = not tested or not shown; + = active, no number. Most compounds without a hit are left out; they make up all but 19% or so of the library. Unless noted, the call rests on the fitted dose curve; in most records, active means well fitted curve in the direction sought with a large enough effect; inconclusive means small, poorly fitted or top-dose-only effect, or another doubt; inactive means no such curve, though single readings can be large; an effect the other way counts as inactive or inconclusive.
SMILES,Pf growth 96h,CHX counter,Pf growth 48h,SARS PLP yeast,AMA1-RON2 inh,Shiga inhibitor
CCc1ccccc1NC(=S)N(Cc1ccco1)C(C)c1cccs1 (stereo not drawn),?,0,0,0,0,0
COc1ccc(OCC(=O)Nc2cccc3ncccc23)cc1,0,0,0,0,0,0
CCC(C)[C@@H]1NC(=O)N(CCCN2CCCC2=O)C1=O (stereo partly drawn),0,0,0,0,0,0
CC(OC(=O)C1CCN(S(=O)(=O)c2ccc(C(C)(C)C)cc2)CC1)C(=O)N(C)C1CCCCC1 (stereo not drawn),-,-,-,-,0,-
O=C(CN1C(=O)NC2(CCCCCC2)C1=O)NCc1ccccc1,-,-,-,0,0,-
COc1ccc(-c2nnn(Cc3ccccc3F)n2)cc1,0,48.7,0,0,0,95.7
Nc1ccc(C(=O)N2CCN(S(=O)(=O)c3ccc(Br)cc3)CC2)cc1[N+](=O)[O-],8.3µM,-,?,0,0,-
COc1ccc(C2Nc3ccccc3NC3=C2C(=O)CC(C)(C)C3)cc1 (stereo not drawn),0,48,0,0,0,84
CN(C)S(=O)(=O)c1ccc(C(=O)NCC[N+]2(C)CCCCCC2)o1,9.28µM,0,?,0,0,0
COc1ccccc1-c1c(C#N)c(SCC(=O)N2CCCC2)nc(C)c1C(N)=O,?,0,0,0,-,0
O=c1ccc2ccc(OCCOc3cccc(Cl)c3)cc2o1,0,24,0,0,0,66
CCOc1ccc(N=c2scc(-c3ccccc3)n2CCO)cc1,0,29,-,0,0,0
C=CCOc1ccc(-c2nc3c(c(=O)[nH]c(=O)n3CCCC)n2C)cc1Br,0,0,0,0,0,0
COc1ccc(NCc2nnc(SCc3ccc(Cl)cc3)n2-c2ccccc2)cc1,0,0,0,0,20µM,0
COc1ccc2nc3c(cc2c1)c(NC(=O)c1cccs1)nn3CC(C)C,0,19,?,0,0,88
O=C(COC(=O)c1ccccc1NC(=O)c1ccco1)NCc1ccc2c(c1)OCO2,0,0,?,0,0,0
Cc1ccc(-c2noc(-c3cccs3)n2)cc1,?,70,0,0,0,67
CC(C)Cn1c(N)c(C(=O)CSc2nncs2)c(=O)n(C)c1=O,?,-,?,0,0,-
Brc1ccc(-c2csc3ncnc(-n4nnc5ccccc54)c23)cc1,?,0,0,0,?,0
COc1ccc2oc(C(=O)N3CCN(C/C=C/c4ccccc4)CC3)c(C)c2c1,0,-,0,0,0,-
Cc1ccc(C(=O)N/N=C\c2ccccn2)cn1,0,40.1,0,0,0,62.5
COc1ccc(N2CCN(C(=O)C3CCCN(S(=O)(=O)c4ccc5c(c4)oc(=O)n5C)C3)CC2)cc1 (stereo not drawn),?,0,12µM,0,0,0
N#Cc1cc(C(=O)c2cc(Br)ccc2O)cn(C2CCCCC2)c1=O,1.04µM,0,1.47µM,0,0,0
O=C(NC1CCSC1=O)C1CCCCC1 (stereo not drawn),0,0,0,0,0,0
COc1ccc(N2C(=O)c3ccc(C(=O)Nc4ccc(NC(C)=O)cc4)cc3C2=O)cc1,0,0,?,0,0,0
SMILES,Pf growth 96h,CHX counter,Pf growth 48h,SARS PLP yeast,AMA1-RON2 inh,Shiga inhibitor
Cc1ccc(C)c(OCCn2nnc3ccccc32)c1,0,32.6,0,0,0,33.6
COc1ccccc1Oc1ccc(NC(=O)c2ccccc2)cc1,0,28.4,0,0,0,0
Cc1cccc(N/C(N)=N/c2nc3c(c(=O)[nH]2)CCCC3)c1,0,0,0,0,0,0
Cc1ccc(-c2noc(-c3ccccc3F)n2)cc1,0,27,0,0,0,108
CCn1c(COc2cc(C)ccc2C(C)C)nnc1SCC(=O)Nc1nccs1,0,0,0,0,0,0
COc1ccc(C(=O)N/N=C/C(=O)c2ccccc2)cc1,0,43,0,0,0,49
CCOC(=O)N1CCN(C(=O)COc2ccccc2Cl)CC1,0,0,0,0,0,0
Cc1ccc2cccc(OCC(=O)Nc3cccc(S(=O)(=O)N4CCCC4)c3)c2n1,?,-,9.28µM,0,0,-
Cc1ccc(C2CC(c3ccccc3)=NN2C(=S)Nc2ccccc2)o1 (stereo not drawn),?,0,-,0,0,0
Cc1ccc(S(=O)(=O)NCc2ccccc2)cc1C(=O)N(C)Cc1ccc(F)cc1,0,0,0,0,0,0
O=C(NNC(=O)C1CCN(S(=O)(=O)c2ccc(Cl)cc2)CC1)c1ccc(S(=O)(=O)N2CCCCC2)cc1,0,0,0,0,0,0
CCn1cc(C(=O)NN)c(=O)c2cc(F)c(N3CCCCC3)cc21,0,0,?,0,0,0
COc1ccc(S(=O)(=O)N2CCCC(C(=O)NCCC(C)C)C2)cc1 (stereo not drawn),0,0,?,0,0,0
Cc1ccc(C(=O)CCC(=O)OCC(=O)N(CC(C)C)c2c(N)n(Cc3ccccc3)c(=O)[nH]c2=O)cc1,0,-,0,0,0,-
CCOc1ccc(N(C(=O)c2ccccc2Cl)C2=NC(C)(C)CS2)cc1,?,28,0,0,0,66
O=C(NCc1cccnc1)c1ccc(-c2cccc(Cl)c2Cl)o1,0,0,0,0,0,0
CCOc1ccc(N=c2scc(-c3ccc(OC)cc3)n2CCO)cc1,?,16,?,0,0,0
CCOc1ccccc1-c1nc(-c2ccc(NC(=O)Cc3ccc(OC)cc3)cc2)no1,?,0,?,0,0,0
O=C1CC2(CCCC2)CC(=O)N1c1ccccc1,12µM,0,?,0,0,0
CC(C)N1CCc2c(sc(NC(=O)Cc3ccccc3)c2C(N)=O)C1,?,0,?,0,0,0
COc1ccc(C(=O)NC(=O)COC(=O)c2ccc3ncsc3c2)cc1,0,32,0,0,-,35
CC(C)c1nnc(NC(=O)C2CCN(C(=O)Nc3ccccc3)CC2)s1,0,0,0,0,0,0
COC1=C/C(=C/c2c(N)n3cc(C)sc3nc2=O)C=CC1=O,0,41.6,0,0,0,44.6
COc1ccc(Oc2nccc(-c3ccccc3)c2C#N)cc1,0,76.9,0,0,0,132.9
Cc1ccc2c(c1)N(CC(=O)N1CCCCCC1)C(=O)CO2,-,0,0,0,0,0
